{"source": "paper PMC5540273", "about": "(PLoS ONE, 2017);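 also: KINOMEscan kinase panel screen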"}
{"test_system": "DMPK", "conditions": "concentration: 1 μM,replicates: in singlicate; n = 1", "units": {"%Inh": "%"}}
{"smiles": "CCn1c(-c2nonc2N)nc2cncc(Br)c21", "note": "[SB-738004]", "%Inh": 0}
{"smiles": "O=C1NCCc2[nH]c(-c3ccncc3)cc21", "%Inh": 13}
{"smiles": "FC(F)(F)c1cc(Br)cc(Nc2nccc(-c3cnn4ncccc34)n2)c1", "note": "[GW810578]", "%Inh": 15}
{"smiles": "COc1cccc(OC)c1C(=O)Nc1cccc(-c2nn3ccccc3c2-c2ccnc(Nc3cccc(F)c3)n2)c1", "note": "[GSK361065]", "%Inh": 2}
{"smiles": "C[C@@H](Oc1cc(-n2cnc3cc(-c4ccncc4)ccc32)sc1C(N)=O)c1ccccc1Cl", "note": "[GSK479719]", "%Inh": 0}
{"smiles": "NC(=O)c1ccc(-c2cc3ncnc(SCC(=O)O)c3s2)cc1", "%Inh": 0}
{"smiles": "CC(C)S(=O)(=O)N1CCN(Cc2ccc3c(c2)nc(NC(=O)c2ccsc2)n3C[C@H](O)c2ccccc2)CC1", "note": "[GW635815]", "%Inh": 0}
{"smiles": "COc1cc2nccc(Nc3ccc(Oc4ccccc4)cc3)c2cc1OC.Cl", "note": "[GI261656]", "%Inh": 0}
{"smiles": "CS(=O)c1ccc(-c2coc3ccc(-c4n[nH]c(=O)o4)cc23)cc1", "note": "(stereo not shown)", "%Inh": 29}
{"smiles": "OCCn1cc(-c2cnc3nnn(Cc4ccc5ncccc5c4)c3n2)cn1", "%Inh": 0}
{"smiles": "COC(=O)c1cccc(NC(=O)NC2CCN(c3ccnc(Nc4cc(OC)c(OC)c(OC)c4)n3)C2)c1", "note": "(stereo not shown) [GSK1379767]", "%Inh": 0}
{"smiles": "O=c1[nH]cc(-c2ccc(O)cc2)c2sc(-c3ccncc3)cc12", "note": "[GSK1033723]", "%Inh": 78}
{"smiles": "COc1cc2ncn(-c3cc(OCC4CCCCC4)c(C(N)=O)s3)c2cc1OC", "note": "[GSK204559]", "%Inh": 0}
{"smiles": "Cc1cccc(-c2nc(Nc3ccncc3)c3sccc3n2)n1", "note": "[GW869641]", "%Inh": 18}
{"smiles": "O=C(Nc1ccc(Oc2ccc3nc(NC(=O)C4CC4)cn3n2)c(F)c1)c1cccn(-c2ccccc2)c1=O", "%Inh": 0}
{"smiles": "COC(=O)Nc1nc2cc(Oc3ccc(NC(=O)Nc4cc(C(F)(F)F)ccc4Cl)cc3)ccc2[nH]1.Cl", "note": "[GW697465]", "%Inh": 0}
{"smiles": "Cc1ccc(C(=O)Nc2ccc(Oc3ccc4nc(NC(=O)C5CC5)cn4c3)c(F)c2)c(=O)n1-c1ccccc1", "%Inh": 0}
{"smiles": "NC(=O)Nc1sc(-c2ccc(F)cc2)cc1C(N)=O", "note": "[GW789449]", "%Inh": 0}
{"smiles": "C[C@@H]1CNc2c(sc3ccc4nc(-c5ccncc5)ccc4c23)C(=O)N1", "%Inh": 27}
{"smiles": "CCN1CCN(CCCC(=O)Nc2n[nH]c3nc(-c4ccc(O)cc4)c(Br)cc23)CC1", "note": "[SB-731579]", "%Inh": 89}
{"smiles": "C[C@@H]1CNc2c(sc3ccc4nc(-c5ccc(O)cc5)ccc4c23)C(=O)N1", "%Inh": 0}
{"smiles": "Nc1nccc(-c2ccc3c(N)n[nH]c3c2)n1", "note": "[GSK1034945]", "%Inh": 0}
{"smiles": "c1ccc(Oc2ccc(Nc3ccnc4ccc(-c5ccccn5)cc34)cc2)cc1", "note": "[GW407034]", "%Inh": 0}
{"smiles": "CC(C(=O)NC1CCN(c2ccnc(Nc3ccc(F)cc3)n2)C1)c1ccc(Cl)cc1", "note": "(stereo not shown) [GSK1379713]", "%Inh": 0}
{"smiles": "CCn1c(-c2nonc2N)nc2cncc(CNC3CCNCC3)c21.Cl", "note": "[SB-747651]", "%Inh": 27}
{"smiles": "CN1CCN(CCCNc2nccc(-c3c(-c4ccc(F)cc4)nn4cc(C(N)=O)ccc34)n2)CC1", "note": "[GW622475]", "%Inh": 0}
{"smiles": "COc1cccc(CNC(=O)NC2CCN(c3ccnc(Nc4cc(OC)c(OC)c(OC)c4)n3)C2)c1", "note": "(stereo not shown) [GSK1379765]", "%Inh": 0}
{"smiles": "Cn1ccc2ncnc(Oc3ccc(NC(=O)Nc4cccc(C(F)(F)F)c4)c(F)c3)c21", "%Inh": 0}
{"smiles": "CC(=O)c1c(-c2ccncc2)[nH]c(-c2ccncc2)c1C", "note": "[GW493036]", "%Inh": 23}
{"smiles": "CCOC(=O)N1CCC(n2cnc(-c3ccc(F)cc3)c2-c2ccnc(N)n2)CC1", "note": "[SB-219952]", "%Inh": 22}
{"smiles": "C[C@@H](Oc1cc(-n2cnc3ccc(-c4ccncc4)cc32)sc1C(N)=O)c1ccccc1Cl", "note": "[GSK483724]", "%Inh": 47}
{"smiles": "CN(c1ccc2c(c1)nc(NCc1ccc(F)cc1)n2C)c1ccnc(Nc2ccc(CS(C)(=O)=O)cc2)n1.Cl", "note": "[GW813244]", "%Inh": 0}
{"smiles": "COc1cccc(C2=C(Nc3cccc(Cl)c3)C(=O)NC2=O)c1", "note": "[SB-341556]", "%Inh": 6}
{"smiles": "O=C(Nc1cccc(Oc2ccc3nccn3n2)c1)Nc1cccc(C(F)(F)F)c1", "%Inh": 0}
{"smiles": "O=C(NOCC1CC1)c1cc(Br)c(F)c(F)c1Nc1ccc(I)cc1Cl", "%Inh": 0}
{"smiles": "CN1CCN(CCNc2nc3cc(Oc4ccc(NC(=O)Nc5cc(C(F)(F)F)ccc5F)cc4)ccc3[nH]2)CC1.Cl.Cl", "note": "[GW768504]", "%Inh": 0}
{"smiles": "N#Cc1cccc(C(=O)NC2CCN(c3ccnc(Nc4ccc(F)cc4)n3)C2)c1", "note": "(stereo not shown) [GSK1379708]", "%Inh": 0}
